The subject of the assay is PvIESI-1 RRM domain (Plasmodium vivax PVP01_0939900 aa 896-1203, GST fusion). Nature of the assay: RBNS R-value (6-mer enrichment in protein-bound RNA vs input library) (ratio); higher = stronger binding preference; the methods of the paper give 50 / 100 / 500 nM protein instead. The procedure:
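RNA Bind-n-Seq: recombinant GST-tagged IESI-1 RRM domain was incubated at room temperature with a random 40-nt in vitro transcribed RNA library at 250, 500 or 1000 nM protein. Bound RNA was pulled down on glutathione beads and sequenced. R-value is the enrichment of each 6-mer in the bound RNA relative to the input library. Each 6-mer sits inside the random 40-mer context, not as an isolated oligo. Values are replicate 1 only.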

Turning to GAUGAC, the “RBNS R-value” stood at 2.47 (protein concentration: 250 nM), 2.67 (protein concentration: 500 nM) and 2.51 (protein concentration: 1000 nM).
The matching figures for UUGAUC: 1.91, 2.12 and 2.1.
Turning to GAUGAU, the “RBNS R-value” runs as follows: (protein concentration: 250 nM) 3.86; (protein concentration: 500 nM) 4.13; (protein concentration: 1000 nM) 3.88.
Regarding UGAUAU, the “RBNS R-value” runs as follows: (protein concentration: 250 nM) 2.45; (protein concentration: 500 nM) 2.79; (protein concentration: 1000 nM) 2.9.
Turning to UCUGAU, the “RBNS R-value” reads like this: (protein concentration: 250 nM) 2.94; (protein concentration: 500 nM) 3.21; (protein concentration: 1000 nM) 3.02.
On to UGAUGC, for which the “RBNS R-value” (protein concentration: 250 nM) is 3.72, the “RBNS R-value” (protein concentration: 500 nM) is 4.04 and the “RBNS R-value” (protein concentration: 1000 nM) amounted to 3.95.
In the case of CGUGAU, the “RBNS R-value” worked out at 2.33 (protein concentration: 250 nM), 2.54 (protein concentration: 500 nM) and 2.51 (protein concentration: 1000 nM).
On the same counts, the results for UGAUGA are 5.51, 5.62 and 5.25.
In the case of UGAUUU, the “RBNS R-value” by setting is: (protein concentration: 250 nM) 4.88; (protein concentration: 500 nM) 5; (protein concentration: 1000 nM) 4.69.
Take GAUGAG: the “RBNS R-value” runs as follows: (protein concentration: 250 nM) 2.33; (protein concentration: 500 nM) 2.49; (protein concentration: 1000 nM) 2.4.
With GACACC, the “RBNS R-value” is 1.46 (protein concentration: 250 nM), 1.66 (protein concentration: 500 nM) and 1.69 (protein concentration: 1000 nM).
As for GAUGUG, the “RBNS R-value” runs as follows: (protein concentration: 250 nM) 2.3; (protein concentration: 500 nM) 2.53; (protein concentration: 1000 nM) 2.31.
UUGAUU: the “RBNS R-value” was found to be 4.5 (protein concentration: 250 nM), 4.73 (protein concentration: 500 nM) and 4.43 (protein concentration: 1000 nM).
The matching figures for CCUUGA: 1.7, 1.88 and 1.91.
